Results as given in ChEMBL document CHEMBL3988442, “University of Dundee, Small-Polar-MMV Screening Library” (2021).
For some assays here: Results with a measured potency or affinity are listed apart.

How the values were obtained:
Set-up in all cases: scale not given: direction of the effect not stated beside the values
[1] = biological target: Protein translocase subunit SecA (Escherichia coli (strain K12)) (UniProt P10408); assay: Assay to Identify E. coli SecA ATPase Inhibitors; format: functional; conditions: 30 µM
Chain of Protein translocase subunit SecA (Escherichia coli (strain K12)) (P10408 whole entry): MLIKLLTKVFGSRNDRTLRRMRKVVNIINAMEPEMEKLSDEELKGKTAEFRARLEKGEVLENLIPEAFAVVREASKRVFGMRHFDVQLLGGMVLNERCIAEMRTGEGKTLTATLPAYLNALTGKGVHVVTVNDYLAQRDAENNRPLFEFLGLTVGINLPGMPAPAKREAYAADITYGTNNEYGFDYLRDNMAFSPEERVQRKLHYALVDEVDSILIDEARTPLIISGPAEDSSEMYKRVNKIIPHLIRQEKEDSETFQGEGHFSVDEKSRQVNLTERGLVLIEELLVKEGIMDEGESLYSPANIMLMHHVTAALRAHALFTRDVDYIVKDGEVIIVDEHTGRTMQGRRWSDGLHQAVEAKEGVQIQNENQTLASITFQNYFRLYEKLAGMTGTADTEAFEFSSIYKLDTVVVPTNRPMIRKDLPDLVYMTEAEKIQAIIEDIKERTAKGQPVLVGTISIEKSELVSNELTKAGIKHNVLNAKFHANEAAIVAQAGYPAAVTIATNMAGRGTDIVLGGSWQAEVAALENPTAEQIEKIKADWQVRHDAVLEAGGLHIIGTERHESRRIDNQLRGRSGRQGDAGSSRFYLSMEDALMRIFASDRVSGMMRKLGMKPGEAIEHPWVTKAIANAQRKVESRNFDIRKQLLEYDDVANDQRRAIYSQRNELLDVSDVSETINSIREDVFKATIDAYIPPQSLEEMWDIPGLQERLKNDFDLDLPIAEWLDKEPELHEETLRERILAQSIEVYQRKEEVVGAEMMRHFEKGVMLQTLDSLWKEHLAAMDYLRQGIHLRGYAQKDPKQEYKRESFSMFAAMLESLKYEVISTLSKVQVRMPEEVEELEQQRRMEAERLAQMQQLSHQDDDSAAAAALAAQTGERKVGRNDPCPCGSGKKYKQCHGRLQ

[2] = biological target: T1, Ubiquitin-activating enzyme e1, putative (Leishmania donovani (strain BPK282A1)) (UniProt E9BSI1); assay: Leishmania donovani Ubiquitin Activating Enzyme (LdE1); format: functional; conditions: 30 µM
T1 sequence (whole entry): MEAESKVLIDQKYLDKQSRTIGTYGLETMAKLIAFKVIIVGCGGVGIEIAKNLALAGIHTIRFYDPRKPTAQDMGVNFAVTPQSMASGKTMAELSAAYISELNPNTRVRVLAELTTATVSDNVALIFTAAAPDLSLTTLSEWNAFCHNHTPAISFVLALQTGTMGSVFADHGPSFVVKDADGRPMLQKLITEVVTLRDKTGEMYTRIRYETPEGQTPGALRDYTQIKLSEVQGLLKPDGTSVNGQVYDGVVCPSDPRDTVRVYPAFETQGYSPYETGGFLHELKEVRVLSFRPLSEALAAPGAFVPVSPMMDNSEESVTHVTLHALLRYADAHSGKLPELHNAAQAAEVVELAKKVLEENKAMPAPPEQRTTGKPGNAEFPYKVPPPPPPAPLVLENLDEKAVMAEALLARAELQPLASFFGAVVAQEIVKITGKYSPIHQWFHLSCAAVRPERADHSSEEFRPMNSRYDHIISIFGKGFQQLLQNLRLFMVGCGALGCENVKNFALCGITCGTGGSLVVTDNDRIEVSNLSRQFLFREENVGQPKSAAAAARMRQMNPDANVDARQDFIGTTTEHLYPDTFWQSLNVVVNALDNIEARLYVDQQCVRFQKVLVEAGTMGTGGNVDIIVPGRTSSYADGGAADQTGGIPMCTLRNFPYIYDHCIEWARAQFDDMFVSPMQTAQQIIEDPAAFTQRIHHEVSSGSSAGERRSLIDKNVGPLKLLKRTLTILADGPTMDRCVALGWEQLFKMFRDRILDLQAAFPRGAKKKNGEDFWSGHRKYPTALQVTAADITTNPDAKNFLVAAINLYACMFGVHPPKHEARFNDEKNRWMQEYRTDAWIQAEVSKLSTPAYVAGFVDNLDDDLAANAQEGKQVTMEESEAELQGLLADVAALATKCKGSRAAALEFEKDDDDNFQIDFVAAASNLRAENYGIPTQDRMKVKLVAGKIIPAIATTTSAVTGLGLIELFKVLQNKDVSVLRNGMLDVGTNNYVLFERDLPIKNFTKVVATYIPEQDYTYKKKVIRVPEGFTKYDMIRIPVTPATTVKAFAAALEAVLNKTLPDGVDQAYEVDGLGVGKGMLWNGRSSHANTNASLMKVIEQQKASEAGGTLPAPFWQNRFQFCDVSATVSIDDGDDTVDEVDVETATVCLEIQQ

[3] = biological target: Sialic acid-binding Ig-like lectin 9 (Homo sapiens) (UniProt Q9Y336); assay: Hs-Siglec9 ALPHAscreen SOP 20170721; conditions: 10 µM
Chain of Sialic acid-binding Ig-like lectin 9 (Homo sapiens) (Q9Y336 whole entry): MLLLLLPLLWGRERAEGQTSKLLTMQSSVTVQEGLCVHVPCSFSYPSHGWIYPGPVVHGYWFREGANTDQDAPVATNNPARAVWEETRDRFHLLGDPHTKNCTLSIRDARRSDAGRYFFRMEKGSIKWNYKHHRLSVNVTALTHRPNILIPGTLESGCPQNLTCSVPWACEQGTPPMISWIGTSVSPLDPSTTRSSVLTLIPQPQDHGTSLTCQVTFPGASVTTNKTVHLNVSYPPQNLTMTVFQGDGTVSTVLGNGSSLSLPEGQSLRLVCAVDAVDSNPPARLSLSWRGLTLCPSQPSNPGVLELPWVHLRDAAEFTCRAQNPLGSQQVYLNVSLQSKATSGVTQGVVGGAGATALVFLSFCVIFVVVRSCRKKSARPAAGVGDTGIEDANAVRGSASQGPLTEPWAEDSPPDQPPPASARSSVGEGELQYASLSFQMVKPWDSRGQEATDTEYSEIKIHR

[4] = system: Trypanosoma cruzi; assay: Trypanosoma cruzi phosphomannomutase and mannose-1-phosphate guanylyltransferase assay; format: functional; conditions: 10 µM
[5] = biological target: T2, Arginase-2, mitochondrial (Homo sapiens) (UniProt P78540); assay: in vitro enzyme assay to detect the production of urea directly proportional to the activity of Arginase II; format: functional; conditions: 33.3 µM; also: in the data most compounds retested in dose-response had high values
T2 sequence (whole entry): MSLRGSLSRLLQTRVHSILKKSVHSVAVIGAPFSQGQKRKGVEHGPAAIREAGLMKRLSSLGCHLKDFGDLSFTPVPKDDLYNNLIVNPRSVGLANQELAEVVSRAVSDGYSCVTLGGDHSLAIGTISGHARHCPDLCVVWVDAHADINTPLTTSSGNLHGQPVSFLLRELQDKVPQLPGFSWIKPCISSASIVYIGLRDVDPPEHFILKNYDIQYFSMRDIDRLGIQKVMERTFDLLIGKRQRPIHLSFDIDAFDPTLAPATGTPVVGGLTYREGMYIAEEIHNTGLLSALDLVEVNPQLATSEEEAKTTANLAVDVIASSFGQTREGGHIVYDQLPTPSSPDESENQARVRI

[6] = biological target: T3, Proteasome subunit beta (Trypanosoma cruzi) (UniProt O96673); assay: Trypanosoma cruzi proteasome chymotrypsin-like activity (TcProtChymo) assay.; also: in the data most compounds retested in dose-response had high values; format: functional; conditions: 9.37 µM
T3 sequence (whole entry): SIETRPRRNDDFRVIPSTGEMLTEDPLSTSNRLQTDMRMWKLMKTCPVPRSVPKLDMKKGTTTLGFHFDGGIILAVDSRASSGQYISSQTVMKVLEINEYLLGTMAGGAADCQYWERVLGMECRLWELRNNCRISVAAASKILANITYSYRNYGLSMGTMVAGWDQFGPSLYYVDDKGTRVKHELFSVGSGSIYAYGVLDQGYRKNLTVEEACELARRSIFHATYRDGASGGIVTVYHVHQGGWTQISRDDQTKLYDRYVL

[7] = species on record: Homo sapiens; assay: To identify inhibition of the IFN signalling (Jak-Stat) pathway via expression of an eGFP reporter gene under the control of an IFN-stimulated response element (ISRE) containing MxA promoter.; format: functional; conditions: 30 µM
[8] = biological target: T4, Tyrosyl-tRNA synthetase, putative (Trypanosoma cruzi (strain CL Brener)) (UniProt Q4DSP6); assay: Trypanosoma cruzi tyrosyl tRNA synthetase (TcYRS) _High Tyrosine SOP; format: functional; conditions: 30 µM; also: in the data most compounds retested in dose-response had high values
T4 sequence (whole entry): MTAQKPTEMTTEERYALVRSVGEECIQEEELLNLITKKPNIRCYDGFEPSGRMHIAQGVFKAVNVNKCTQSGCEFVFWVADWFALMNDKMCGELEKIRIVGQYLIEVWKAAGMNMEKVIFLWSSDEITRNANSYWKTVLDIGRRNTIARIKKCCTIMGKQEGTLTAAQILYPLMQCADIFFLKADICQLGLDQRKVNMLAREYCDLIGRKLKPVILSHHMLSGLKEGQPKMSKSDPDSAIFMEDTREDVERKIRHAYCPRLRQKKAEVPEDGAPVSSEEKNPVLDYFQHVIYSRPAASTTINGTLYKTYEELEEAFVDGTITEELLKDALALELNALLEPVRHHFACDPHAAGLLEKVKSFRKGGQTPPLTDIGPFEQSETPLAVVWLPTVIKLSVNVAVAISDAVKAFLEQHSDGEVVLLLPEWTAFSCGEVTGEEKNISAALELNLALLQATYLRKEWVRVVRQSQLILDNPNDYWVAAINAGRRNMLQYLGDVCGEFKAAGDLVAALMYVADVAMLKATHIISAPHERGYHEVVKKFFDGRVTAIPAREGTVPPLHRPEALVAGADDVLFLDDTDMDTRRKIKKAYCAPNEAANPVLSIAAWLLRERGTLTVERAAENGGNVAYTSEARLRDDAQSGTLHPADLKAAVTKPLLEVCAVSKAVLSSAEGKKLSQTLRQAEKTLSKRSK

[9] = biological target: T4, Tyrosyl-tRNA synthetase, putative (Trypanosoma cruzi (strain CL Brener)); assay: Trypanosoma cruzi tyrosyl tRNA synthetase (TcYRS) SOP; format: functional; conditions: 30 µM
[10] = biological target: Chromo domain-containing protein 1 (Saccharomyces cerevisiae (strain ATCC 204508 / S288c) (Baker's yeast)) (UniProt P32657); assay: ScCHD-1 Enzyme Inhibition Assay; format: functional; conditions: 30 µM; also: in the data most compounds retested in dose-response had high values
Chain of Chromo domain-containing protein 1 (Saccharomyces cerevisiae (strain ATCC 204508 / S288c) (Baker's yeast)) (P32657 whole entry, the tested form may be a part): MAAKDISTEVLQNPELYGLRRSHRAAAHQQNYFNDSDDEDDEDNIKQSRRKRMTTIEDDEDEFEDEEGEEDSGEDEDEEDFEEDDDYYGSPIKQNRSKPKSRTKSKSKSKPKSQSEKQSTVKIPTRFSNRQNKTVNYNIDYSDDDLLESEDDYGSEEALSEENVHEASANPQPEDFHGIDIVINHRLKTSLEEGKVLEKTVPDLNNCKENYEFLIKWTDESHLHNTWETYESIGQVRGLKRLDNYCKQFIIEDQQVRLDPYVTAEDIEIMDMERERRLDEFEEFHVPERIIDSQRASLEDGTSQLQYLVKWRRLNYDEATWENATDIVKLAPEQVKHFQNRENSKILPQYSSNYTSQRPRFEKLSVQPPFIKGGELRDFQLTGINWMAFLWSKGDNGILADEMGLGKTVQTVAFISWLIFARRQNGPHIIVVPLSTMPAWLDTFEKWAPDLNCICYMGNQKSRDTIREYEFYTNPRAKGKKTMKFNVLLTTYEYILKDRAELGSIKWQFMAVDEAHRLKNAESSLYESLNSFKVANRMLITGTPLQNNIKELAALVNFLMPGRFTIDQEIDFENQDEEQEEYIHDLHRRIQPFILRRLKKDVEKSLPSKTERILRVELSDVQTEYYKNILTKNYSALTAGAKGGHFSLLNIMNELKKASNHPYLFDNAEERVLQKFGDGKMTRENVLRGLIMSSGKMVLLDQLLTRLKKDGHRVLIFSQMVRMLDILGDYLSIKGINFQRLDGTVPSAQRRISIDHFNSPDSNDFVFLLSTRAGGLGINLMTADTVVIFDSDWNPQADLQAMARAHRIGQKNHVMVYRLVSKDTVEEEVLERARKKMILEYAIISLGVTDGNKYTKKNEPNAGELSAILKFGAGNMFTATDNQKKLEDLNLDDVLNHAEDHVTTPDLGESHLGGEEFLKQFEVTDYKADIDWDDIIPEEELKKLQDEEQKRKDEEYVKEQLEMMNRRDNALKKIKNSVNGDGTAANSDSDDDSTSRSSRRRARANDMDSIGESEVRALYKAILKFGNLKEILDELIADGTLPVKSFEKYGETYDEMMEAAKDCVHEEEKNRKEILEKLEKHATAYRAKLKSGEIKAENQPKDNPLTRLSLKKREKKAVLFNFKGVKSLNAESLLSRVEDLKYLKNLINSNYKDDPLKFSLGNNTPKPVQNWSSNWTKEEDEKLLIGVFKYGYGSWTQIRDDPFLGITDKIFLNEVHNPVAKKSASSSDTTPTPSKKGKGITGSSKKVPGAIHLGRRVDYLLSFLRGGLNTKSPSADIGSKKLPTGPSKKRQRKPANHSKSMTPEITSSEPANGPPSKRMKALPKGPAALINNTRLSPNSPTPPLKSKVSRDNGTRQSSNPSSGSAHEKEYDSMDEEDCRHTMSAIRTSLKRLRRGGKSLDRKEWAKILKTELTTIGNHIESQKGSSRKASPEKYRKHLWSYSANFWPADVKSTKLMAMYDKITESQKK

SMILES	Percent Effect [1]	Percent Effect [2]	Percent Effect [3]	Percent Effect [4]	Percent Effect [5]	Percent Effect [6]	Percent Effect [7]	Percent Effect [8]	Percent Effect [9]	Percent Effect [10]
CN(C)Cc1ccc(C2CCCCN2C(=O)c2cccc(CO)n2)cc1 (stereo not given)	-5.85%	13.5%	26.3%	9.8%	23.4%	9.25%	8.84%	6.92%	14.6%	80.3%
Nc1cc(CCC2CN(Cc3ccc(C(=O)O)cc3)CCO2)ccn1 (stereo not given)	-3.81%	9.33%	-7.05%	-5.72%	-1.77%	13%	12.6%	-1.06%	2.5%	-22%
c1ccc(-n2ncc(CN3CCCC3Cn3cccn3)n2)cc1 (stereo not given)	-6.8%	-13%	24.4%	-2.61%	-0.205%	5.44%	1.65%	-1.96%	-2.35%	3.05%
CCn1ccnc1CN1CCC(N(C)Cc2ncc(C)o2)C1 (stereo not given)	-0.494%	13.3%	-7.04%	-3.21%	3.1%	12.5%	14.6%	10%	17.9%	-11.2%
CC(C)NC(=O)CC1COC2(CCN(Cc3ccccc3)CC2)C1 (stereo not given)	-1.47%	16.9%	-1.95%	-2.25%	2.28%	16.2%	-3.75%	7.73%	10%	-5.41%
Cc1noc(C2CCN(C(=O)CCNc3ncccn3)CC2)n1	-0.897%	12.8%	-14%	5.92%	0%	9.98%	14.8%	6.22%	22.9%	-4.88%
Cc1[nH]c(=O)c(C#N)cc1C(=O)N1C[C@@H](CN2CCCC2)C[C@H](CO)C1	-6.79%	-8.11%	-1.68%	-2.81%	3.85%	-5.82%	21.2%	-0.532%	-2.44%	2.93%
COc1ccc(-n2ncc(C(=O)NCC3COC(C)(C)O3)c2N)cc1 (stereo not given)	97.8%	14.7%	-6.21%	-0.592%	1.33%	14.8%	15.7%	1.06%	5%	-19.9%
COCc1cccc(NS(=O)(=O)c2cc(C(=O)O)cs2)c1	-3.18%	5.13%	-6.44%	2.91%	2.46%	8.11%	4.97%	3.35%	13.2%	-5.54%
COCCN1CCCC1c1nccnc1Nc1nc(C)cs1 (stereo not given)	-2.72%	12%	5.33%	-2.56%	3.98%	7.55%	21.3%	9.52%	15%	-24.9%
CC(C)N(C)CC(=O)N1CCCC(c2ccc(C(=O)O)cc2)C1 (stereo not given)	-7.71%	5.41%	3.58%	8.44%	-1.05%	1.71%	-11.9%	7.98%	17.1%	-2.58%
CN1CCN(C[C@@H]2CN(C(=O)c3ccccc3C#N)C[C@@H]2CO)CC1	-3.4%	10.8%	10.3%	7.86%	0.35%	3.42%	7.14%	4.79%	9.76%	0.408%
CCc1cc(C(=O)N2CCCC2c2nc(C)c(F)c(O)n2)on1 (stereo not given)	1.86%	17.3%	-9.03%	0.197%	-3.54%	16.1%	26.2%	3.17%	10%	-19.6%
O=C1COC2(COCCN(Cc3ccsc3)C2)CN1c1ccc(F)cc1 (stereo not given)	-4.18%	1.3%	13.2%	-5.36%	1.22%	10.3%	-0.829%	4.74%	7.69%	-1.9%
Cc1noc(C)c1C(=O)N1CC[C@H]2C[C@@H](c3nccs3)O[C@@H]2C1	-6%	6.49%	1.62%	5.55%	-10.5%	14.2%	-13.4%	7.89%	12.8%	-3.15%
CCn1ccnc1CN1CCCN(C(=O)c2cccc(C#N)c2)CC1	0.122%	2.56%	-6.11%	7.79%	7.38%	0.939%	9.49%	1.44%	1.21%	1.21%
CC(=O)N1CCOC2(CCN(C(=O)c3cnoc3C)CC2)C1	-3.9%	-1.3%	2.36%	0.682%	-0.405%	0.441%	-5.16%	2.63%	5.13%	2.4%
O=C(Nc1cccc(N2CCCC2)c1)C1CCCN1c1nccs1 (stereo not given)	-2.06%	-15.4%	6.8%	8.92%	-1.23%	1.79%	-2.5%	8.13%	-1.21%	-2.52%
CN(Cc1nc2c(cnn2C)c(=O)[nH]1)Cc1ccc(F)cc1F	-0.314%	20.5%	-17.8%	2.72%	-2.05%	16.8%	3.63%	7.18%	25.3%	-5.98%
Cc1cccn2cc(CC(=O)N3CCCC(n4cncn4)C3)nc12 (stereo not given)	-0.27%	17.9%	-8.4%	6.1%	5.74%	15.6%	17.2%	3.35%	22.9%	-6%
Fc1cccc(CN2CCO[C@H]3[C@@H](OCc4ccccn4)CC[C@@H]32)c1	-6.18%	6.49%	-6.92%	7.3%	-3.24%	8.91%	4.17%	2.63%	15.4%	-0.559%
Cc1cc(CN(C)C(=O)c2ccc(Cl)c(S(C)(=O)=O)c2)no1	-9.03%	13.3%	7.77%	3.81%	-4.88%	9.41%	6.05%	1.58%	10.3%	-11.5%
Cc1ccccc1-c1noc(CN2CCn3c(nnc3C3CC3)C2)n1	-6.21%	-25.6%	-13.3%	-3.1%	-0.41%	5.21%	15.8%	0.478%	1.21%	-7.86%
